Test results as given in PubChem BioAssay AID1476 (National Center for Advancing Translational Sciences (NCATS), 2009).
About 4,500 (2.2%) of roughly 200,000 compounds were called active. Inconclusive results (about 12%) are left out. This excerpt belongs to a sample that is enriched for actives. Unmarked numbers belong to inactive results. The call rests on the fitted dose curve; in most records, active means well fitted inhibition curve with a large enough effect; inconclusive means small, poorly fitted or top-dose-only effect, or effect the other way; inactive means flat fitted curve, though single readings scatter.

target: Cruzipain (Trypanosoma cruzi) (UniProt P25779); assay: qHTS Assay for Promiscuous and Specific Inhibitors of Cruzain (without detergent); details: purified cruzain, Z-FR-AMC fluorescence, no detergent; further: nearly all actives have a fitted effect of over 40% in size;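 on max response, negative = inhibition: plate controls were enzyme without inhibitor for no effect and buffer without enzyme for full effect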
Method in brief: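 Detergent-free condition (0.00005% Triton X-100) in acetate buffer pH 5.5 with DTT. 1.5 nM enzyme and compound were pre-mixed 15 min, then 2 uM Z-FR-AMC substrate added; reaction progress from fluorescence change between first and third reads (60 s).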
Potency means the concentration at half of the fitted maximal effect.

Chain of Cruzipain (Trypanosoma cruzi) (P25779 123-467 limits assumed): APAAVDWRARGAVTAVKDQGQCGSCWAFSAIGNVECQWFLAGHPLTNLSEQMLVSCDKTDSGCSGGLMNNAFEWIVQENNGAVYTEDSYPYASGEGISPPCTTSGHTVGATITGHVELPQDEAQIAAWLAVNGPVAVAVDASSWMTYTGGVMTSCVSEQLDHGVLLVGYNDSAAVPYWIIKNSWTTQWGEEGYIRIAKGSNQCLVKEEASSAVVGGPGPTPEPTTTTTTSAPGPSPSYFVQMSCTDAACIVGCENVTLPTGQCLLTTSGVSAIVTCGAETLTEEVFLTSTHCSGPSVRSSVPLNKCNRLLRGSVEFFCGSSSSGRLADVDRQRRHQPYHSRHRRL

Row | SMILES | max response, negative = inhibition [%] | Potency
1 | Cc1nn(-c2ccc(N3CCCCC3)nn2)c(C)c1CCC(=O)NCc1ccccc1F | -5.41 | 
2 | Cc1ccccc1OCC(=O)NCC(=O)OCC(=O)c1ccc2ccccc2c1 |  | 10 µM (active)
3 | CCCCN(CC)CCCNC(=O)c1nn(C)c2c1CS(=O)(=O)c1ccccc1-2 | 5.31 | 
4 | CCOC(=O)C1CCN(c2nc3c(S(=O)(=O)c4ccc(CC)cc4)nnn3c3ccc(Cl)cc23)CC1 | -25.4 | 
5 | N/C(=N\c1nc2ccccc2o1)NC(=O)C(Cc1ccccc1)N1C(=O)c2ccccc2C1=O (stereo unspecified) |  | 25.1 µM (active)
6 | COc1ccc(C2=NC(c3ccncc3)=Nc3ccc(Br)cc3N2)cc1 | 11.4 | 
7 | Cc1ccc(-n2c(SCC(=O)N/N=C/C=C/c3ccccc3[N+](=O)[O-])nc3ccccc3c2=O)cc1 |  | 25.1 µM (active)
8 | O=C(CSc1nc(Nc2ccc(F)c(F)c2)c2ccccc2n1)c1ccc(Cl)cc1 | -24.6 | 
9 | COc1ccc(S(=O)(=O)c2c(Nc3cccc(Cl)c3)sc(C(=O)c3ccccc3)c2N)cc1 |  | 3.98 µM (active)
10 | Cc1cccc(N2C(=O)c3cccnc3C2=O)c1 | -4.26 | 
11 | Cc1cccc(N2CCN(C(=O)Cn3ncc4c5ccccc5n(C)c4c3=O)CC2C)c1 (stereo unspecified) | 2.09 | 
12 | COc1ccc(C2CC(c3ccccc3)=NN2C(=O)CSc2nccc(=O)[nH]2)cc1 (stereo unspecified) | -19 | 
13 | COC(=O)c1cnc(N2CCN(c3ccccc3OC)CC2)c2ccccc12 | 5.66 | 
14 | COc1ccc(C(=O)CSc2nnc(NC(=O)C3CC(=O)N(c4cccc(OC)c4)C3)s2)cc1 (stereo unspecified) | -5.43 | 
15 | COc1ccccc1N1CCN(c2ncnc3onc(-c4cccc(Cl)c4)c23)CC1 | 9.06 | 
16 | COc1ccc(CNC(=O)c2cc3cccc(OC)c3oc2=O)cc1 | -1.78 | 
17 | CSc1nc(-c2ccccc2Cl)nc2c1Cc1c(CO)cnc(C)c1O2 | -8.02 | 
18 | CCc1nnc(NC(=O)c2cccs2)s1 | -8.43 | 
19 | Cc1ccc(C(=O)Nc2nnc(-c3cccs3)s2)cc1C |  | 15.8 µM (active)
20 | O=C(Nc1ccc(O)c(-c2nc3ccccc3o2)c1)c1ccc(-c2cccc(Cl)c2)o1 | 1.11 | 
21 | CCOc1cccc(NC(=O)c2ccc(F)c(S(=O)(=O)N(CC)c3cccc(C)c3)c2)c1 | -18 | 
22 | COc1ccc(C(=O)NNC(=S)NC(=O)c2ccccc2[N+](=O)[O-])cc1 | -1.55 | 
23 | Cc1ccc(Cn2c(=O)n(CCCC(=O)NCc3ccccc3Cl)c(=O)c3ccccc32)cc1 | 3.97 | 
24 | O=C(COc1ccccc1F)NNC(=O)c1ccc(N2CCCCC2)c([N+](=O)[O-])c1 | -11.1 | 

Row | SMILES | max response, negative = inhibition [%] | Potency
25 | Cc1ccccc1-c1nc(CS(=O)(=O)CC(=O)Nc2cc(Cl)cc(Cl)c2)c(C)o1 | -28.1 | 
26 | N#Cc1ccc(-c2ccc(F)cc2)nc1Sc1ccccc1 | -27.2 | 
27 | CCOC(=O)c1cc2c(=O)n3ccccc3nc2n(CCCOC)c1=NC(=O)C(C)Oc1ccccc1 (stereo unspecified) | -4.02 | 
28 | Cc1ccc(-c2nnc(SCC(=O)NCc3ccccc3)nc2-c2ccc(C)cc2)cc1 | -17.5 | 
29 | Cc1nc(-c2ccccc2)sc1C(=O)/C=C/c1ccccc1 | 3.75 | 
30 | c1ccc(-c2nnc(SCc3nc4ccccc4[nH]3)o2)cc1 |  | 12.6 µM (active)
31 | COc1ccc(C(=O)Nc2onc3c2CCCC3)cc1 | -6.11 | 
32 | CCc1ccc(NC(=O)CN2CCSc3ccc(S(=O)(=O)N4CCCC4)cc32)cc1 | -26.3 | 
33 | Cc1ccc(C)c(N2CCN(S(=O)(=O)c3ccc4c(c3)C(C(C)C)C(=O)N4)CC2)c1 (stereo unspecified) | -9.68 | 
34 | COc1ccc(Cc2nnc(NC(=O)Cc3cccs3)s2)cc1 |  | 20 µM (active)
35 | CCCSc1ncc(Cl)c(C(=O)Nc2c(C(=O)Nc3ccccc3)oc3ccccc23)n1 | -6.15 | 
36 | Cc1ccc2nc(/C(C#N)=C/c3ccc(-c4ccc(C(=O)OC(C)C)cc4)o3)[nH]c2c1 |  | 12.6 µM (active)
37 | Cc1ccc(NC(=O)CSc2nc3c([nH]c4ccccc43)c(=O)n2-c2ccccc2)cc1Cl | 2.09 | 
38 | CO/N=C(/CS(=O)(=O)c1ccc(Br)cc1)c1ccc(OC)cc1 | 0.45 | 
39 | Cc1ccc(Cl)cc1N(C)C(=O)Cn1nc(Cc2cccnc2)c2ccccc2c1=O | 14.5 | 
40 | COc1cccc(/C=N\NC(=O)C2=NNC(=O)C2C)c1O (stereo unspecified) | 14.7 | 
41 | N#CCSc1nc2ccccc2c(=O)n1-c1ccccc1 | 3.22 | 
42 | COC(=O)c1sccc1NC(=O)c1cc(OC)c(OC)c(OC)c1 | 13.7 | 
43 | CCCN(CCC)CCCNC(=O)Cn1cc2c(n1)-c1c(oc(C(=O)N3CCCC3)c1C)CC2 | 2.15 | 
44 | CCOC(=O)c1ccc(COC(=O)c2cc(=O)[nH]c3ccccc23)o1 | -5.71 | 
45 | CC(=O)Nc1c(C)nn(-c2ccccc2)c1N1CCC(C(=O)Nc2cc(Cl)ccc2C)CC1 | -5.38 | 
46 | Cc1cc(C(=O)COC(=O)CNC(=O)c2ccc(F)cc2)c(C)n1Cc1ccco1 |  | 15.8 µM (active)
47 | O=C1OC(/C=C/c2ccccc2)=NC/1=C/c1ccco1 |  | 3.16 µM (active)
48 | CCOc1ccc(Nc2nc3c(S(=O)(=O)c4cccc(Cl)c4)nnn3c3ccsc23)cc1 | 3.27 | 

Row | SMILES | max response, negative = inhibition [%] | Potency
49 | COc1ccc(NC(=O)CCNS(=O)(=O)c2ccc3c(c2)CCCC(=O)N3)cc1Cl | -2.51 | 
50 | O=C(COc1ccc(Cl)cc1)Nc1ccccc1OCc1cc(=O)n2ccccc2n1 | -0.406 | 
51 | Cc1csc(NC(=S)Nc2cccc(Cl)c2)n1 | -0.724 | 
52 | COC(=O)C(C)N(C#N)c1nc(C)nc(C)n1 (stereo unspecified) | 1.82 | 
53 | Cc1cc(C)c2nc(NC(=O)c3ccc4c(c3)OCO4)sc2c1 |  | 10 µM (active)
54 | Cc1ccc(-c2nc3ccccc3[nH]2)cc1N | 0.934 | 
55 | O=C(NC(c1ccccc1)c1ccccc1)N1CCN(CCO)CC1 | -2.87 | 
56 | Cc1ccccc1CSc1nc(-c2ccccc2)nc2c1Cc1c(CO)cnc(C)c1O2 | -5.34 | 
57 | CCc1ccc(NC(=O)CN2C(=O)C(c3ccccc3)=NC23CCCCCC3)cc1 | -25.9 | 
58 | CCCCNC(=S)N/N=C1\CCCCc2ccccc21 | -19.4 | 
59 | O=C(Nc1nc(-c2ccncc2)cs1)C1COc2ccccc2O1 (stereo unspecified) | -4.88 | 
60 | CCOC(=O)c1cc(-c2ccccc2)n(-c2cccc(C(=O)Nc3cc(OC)cc(OC)c3)c2)c1C | -4.47 | 
61 | O=C1N(Cc2ccccc2)c2ccc(Cl)cc2C1(O)c1c[nH]c2ccccc12 (stereo unspecified) | 18.9 | 
62 | O=C1OC(c2ccc(Cl)cc2)=N/C1=C\c1cccnc1 | -2.62 | 
63 | Cc1ccc(O)c(NC(=O)COc2cc(C)ccc2C)c1 |  | 31.6 µM (active)
64 | Cc1ccc(-c2nc3ccccc3[nH]2)cc1NC(=O)c1sc2ccccc2c1Cl |  | 7.94 µM (active)
65 | COCCNC(=O)c1ccc2c(c1)N(Cc1cccc(Cl)c1)C(=O)c1ccccc1S2(=O)=O | 9.95 | 
66 | Cc1cc(C(=O)OCC(=O)Nc2nnc(C(C)C)s2)c2ccccc2n1 | -3.17 | 
67 | COC(=O)c1c(NC(=O)CCCOc2ccccc2)sc2c1CCC(C)C2 (stereo unspecified) | 0.0824 | 
68 | O=S(=O)(c1ccc2nc(N3CCN(c4cccc(Cl)c4)CC3)ccc2c1)N1CCCCC1 | -14.3 | 
69 | Cc1occc1C(=O)Nc1nnc(-c2ccncc2)s1 | -3.11 | 
70 | NS(=O)(=O)c1ccc(N=Cc2ccc(Br)s2)cc1 | -5.17 | 
71 | COc1ccc(S(=O)(=O)NCc2cccn2Cc2cccc(C)c2)cc1Cl | 6.08 | 
